# Target: HOXA2 (Homo sapiens, UniProt O43364 129-215, R185T)
# Experiment: PBM; 200 nM protein, PBS
# Conditions: dsDNA, one strand shown
# HOXA2 (Homo sapiens, UniProt O43364 129-215, R185T), sequence (O43364 129-215 R185T): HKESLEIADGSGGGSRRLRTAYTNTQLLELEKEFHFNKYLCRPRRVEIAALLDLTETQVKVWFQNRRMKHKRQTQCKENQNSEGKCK
row,Sequence,binding signal
1,CTATTCAA,"9.27 upbm affinity estimate (log intensity, higher = more binding, comparable within an allelic series)"
2,CCTATCAG,"8.81 upbm affinity estimate (log intensity, higher = more binding, comparable within an allelic series)"
3,AGGTTGAT,"8.92 upbm affinity estimate (log intensity, higher = more binding, comparable within an allelic series)"
4,AAATCAGC,"9.59 upbm affinity estimate (log intensity, higher = more binding, comparable within an allelic series)"
5,AACTAAAA,"8.87 upbm affinity estimate (log intensity, higher = more binding, comparable within an allelic series)"
6,AAATACCC,"9.06 upbm affinity estimate (log intensity, higher = more binding, comparable within an allelic series)"
7,AAACATAA,"9.4 upbm affinity estimate (log intensity, higher = more binding, comparable within an allelic series)"
8,AGATAGAT,"8.87 upbm affinity estimate (log intensity, higher = more binding, comparable within an allelic series)"
9,ATCAGAAA,"8.59 upbm affinity estimate (log intensity, higher = more binding, comparable within an allelic series)"
10,TAAACATA,"8.59 upbm affinity estimate (log intensity, higher = more binding, comparable within an allelic series)"
11,ACTCGTAA,"9.32 upbm affinity estimate (log intensity, higher = more binding, comparable within an allelic series)"
12,GACCATCA,"8.84 upbm affinity estimate (log intensity, higher = more binding, comparable within an allelic series)"
13,ATCATCTG,"9.25 upbm affinity estimate (log intensity, higher = more binding, comparable within an allelic series)"
14,AGATGACC,"9.18 upbm affinity estimate (log intensity, higher = more binding, comparable within an allelic series)"
15,GTTTGCAA,"8.76 upbm affinity estimate (log intensity, higher = more binding, comparable within an allelic series)"
16,AGATGTAA,"9.25 upbm affinity estimate (log intensity, higher = more binding, comparable within an allelic series)"
17,AACTATTG,"8.83 upbm affinity estimate (log intensity, higher = more binding, comparable within an allelic series)"
18,ATTTCATC,"8.72 upbm affinity estimate (log intensity, higher = more binding, comparable within an allelic series)"
19,CATCTACG,"8.85 upbm affinity estimate (log intensity, higher = more binding, comparable within an allelic series)"
20,AAACTTAA,"8.91 upbm affinity estimate (log intensity, higher = more binding, comparable within an allelic series)"
21,TATCAAAA,"8.75 upbm affinity estimate (log intensity, higher = more binding, comparable within an allelic series)"
22,AATTGGGC,"9.64 upbm affinity estimate (log intensity, higher = more binding, comparable within an allelic series)"
23,ACAACTTA,"9.5 upbm affinity estimate (log intensity, higher = more binding, comparable within an allelic series)"
24,ATAGAAAT,"9.28 upbm affinity estimate (log intensity, higher = more binding, comparable within an allelic series)"
25,CATTTTAC,"8.88 upbm affinity estimate (log intensity, higher = more binding, comparable within an allelic series)"
26,AAAAATTG,"8.96 upbm affinity estimate (log intensity, higher = more binding, comparable within an allelic series)"

# Target: HOXB9 (Homo sapiens, UniProt P17482 171-250)
# Experiment: PBM; 200 nM protein, PBS
# Conditions: dsDNA, one strand shown
# HOXB9 (Homo sapiens, UniProt P17482 171-250), sequence (P17482 171-250): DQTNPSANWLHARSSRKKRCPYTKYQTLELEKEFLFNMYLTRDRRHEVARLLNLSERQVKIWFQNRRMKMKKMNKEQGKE
row,Sequence,binding signal
1,AGGCTAAT,"9.89 upbm affinity estimate (log intensity, higher = more binding, comparable within an allelic series)"
2,TGTGTAAA,"9.82 upbm affinity estimate (log intensity, higher = more binding, comparable within an allelic series)"
3,AGGAATAA,"9.91 upbm affinity estimate (log intensity, higher = more binding, comparable within an allelic series)"
4,ACAATACC,"9.73 upbm affinity estimate (log intensity, higher = more binding, comparable within an allelic series)"
5,AATGTGAA,"10 upbm affinity estimate (log intensity, higher = more binding, comparable within an allelic series)"
6,CCTATTTA,"10.4 upbm affinity estimate (log intensity, higher = more binding, comparable within an allelic series)"
7,CACACTAA,"9.92 upbm affinity estimate (log intensity, higher = more binding, comparable within an allelic series)"
8,TAATAGTA,"10.9 upbm affinity estimate (log intensity, higher = more binding, comparable within an allelic series)"
9,CATTACTA,"10.6 upbm affinity estimate (log intensity, higher = more binding, comparable within an allelic series)"
10,ATAGATAA,"10.4 upbm affinity estimate (log intensity, higher = more binding, comparable within an allelic series)"
11,AAGCAATA,"10.1 upbm affinity estimate (log intensity, higher = more binding, comparable within an allelic series)"
12,ATATAGTA,"10.2 upbm affinity estimate (log intensity, higher = more binding, comparable within an allelic series)"

# Target: HOXB9 (Homo sapiens, UniProt P17482 171-250, R186Q)
# Experiment: PBM; 200 nM protein, PBS
# Conditions: dsDNA, one strand shown
# HOXB9 (Homo sapiens, UniProt P17482 171-250, R186Q), sequence (P17482 171-250 R186Q): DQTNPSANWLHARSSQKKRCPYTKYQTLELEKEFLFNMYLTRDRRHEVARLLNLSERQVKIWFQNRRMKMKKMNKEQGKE
row,Sequence,binding signal
1,AGGCTAAT,"9.92 upbm affinity estimate (log intensity, higher = more binding, comparable within an allelic series)"
2,AGGAATAA,"9.78 upbm affinity estimate (log intensity, higher = more binding, comparable within an allelic series)"
3,AATGTGAA,"9.94 upbm affinity estimate (log intensity, higher = more binding, comparable within an allelic series)"
4,CCTATTTA,"10.2 upbm affinity estimate (log intensity, higher = more binding, comparable within an allelic series)"
5,CACACTAA,"9.82 upbm affinity estimate (log intensity, higher = more binding, comparable within an allelic series)"
6,TAATAGTA,"10.8 upbm affinity estimate (log intensity, higher = more binding, comparable within an allelic series)"
7,CATTACTA,"10.5 upbm affinity estimate (log intensity, higher = more binding, comparable within an allelic series)"
8,ATAGATAA,"10.4 upbm affinity estimate (log intensity, higher = more binding, comparable within an allelic series)"
9,AAGCAATA,"10.1 upbm affinity estimate (log intensity, higher = more binding, comparable within an allelic series)"
10,ATATAGTA,"10.1 upbm affinity estimate (log intensity, higher = more binding, comparable within an allelic series)"

# Target: HOXA2 (Homo sapiens, UniProt O43364 129-215, Y150S)
# Experiment: PBM; 200 nM protein, PBS
# Conditions: dsDNA, one strand shown
# HOXA2 (Homo sapiens, UniProt O43364 129-215, Y150S), sequence (O43364 129-215 Y150S): as the sequence (O43364 129-215 R185T) above, with Y22S, T57R counted along it
row,Sequence,binding signal
1,CTATTCAA,"10.8 upbm affinity estimate (log intensity, higher = more binding, comparable within an allelic series)"
2,AAATCAGC,"10.7 upbm affinity estimate (log intensity, higher = more binding, comparable within an allelic series)"
3,AACTAAAA,"10.6 upbm affinity estimate (log intensity, higher = more binding, comparable within an allelic series)"
4,ATCAGAAA,"10.6 upbm affinity estimate (log intensity, higher = more binding, comparable within an allelic series)"
5,GACCATCA,"10.6 upbm affinity estimate (log intensity, higher = more binding, comparable within an allelic series)"
6,ATCATCTG,"10.7 upbm affinity estimate (log intensity, higher = more binding, comparable within an allelic series)"
7,AGATGACC,"10.5 upbm affinity estimate (log intensity, higher = more binding, comparable within an allelic series)"
8,ATTTCATC,"10.6 upbm affinity estimate (log intensity, higher = more binding, comparable within an allelic series)"
9,CATCTACG,"10.7 upbm affinity estimate (log intensity, higher = more binding, comparable within an allelic series)"
10,AATTGGGC,"10.6 upbm affinity estimate (log intensity, higher = more binding, comparable within an allelic series)"
11,ACAACTTA,"10.7 upbm affinity estimate (log intensity, higher = more binding, comparable within an allelic series)"

# Target: HOXA2 (Homo sapiens, UniProt O43364 129-215)
# Experiment: PBM; 200 nM protein, PBS
# Conditions: dsDNA, one strand shown
# HOXA2 (Homo sapiens, UniProt O43364 129-215), sequence (O43364 129-215): as the sequence (O43364 129-215 R185T) above, with T57R counted along it
row,Sequence,binding signal
1,CTATTCAA,"9.17 upbm affinity estimate (log intensity, higher = more binding, comparable within an allelic series)"
2,CCTATCAG,"8.67 upbm affinity estimate (log intensity, higher = more binding, comparable within an allelic series)"
3,AGGTTGAT,"9.03 upbm affinity estimate (log intensity, higher = more binding, comparable within an allelic series)"
4,AAATCAGC,"9.43 upbm affinity estimate (log intensity, higher = more binding, comparable within an allelic series)"
5,AACTAAAA,"8.87 upbm affinity estimate (log intensity, higher = more binding, comparable within an allelic series)"
6,AAATACCC,"8.99 upbm affinity estimate (log intensity, higher = more binding, comparable within an allelic series)"
7,AAACATAA,"9.53 upbm affinity estimate (log intensity, higher = more binding, comparable within an allelic series)"
8,AGATAGAT,"8.71 upbm affinity estimate (log intensity, higher = more binding, comparable within an allelic series)"
9,ATCAGAAA,"8.63 upbm affinity estimate (log intensity, higher = more binding, comparable within an allelic series)"
10,TAAACATA,"8.55 upbm affinity estimate (log intensity, higher = more binding, comparable within an allelic series)"
11,ACTCGTAA,"9.32 upbm affinity estimate (log intensity, higher = more binding, comparable within an allelic series)"
12,GACCATCA,"9.24 upbm affinity estimate (log intensity, higher = more binding, comparable within an allelic series)"
13,ATCATCTG,"9.72 upbm affinity estimate (log intensity, higher = more binding, comparable within an allelic series)"
14,AGATGACC,"9.29 upbm affinity estimate (log intensity, higher = more binding, comparable within an allelic series)"
15,GTTTGCAA,"8.78 upbm affinity estimate (log intensity, higher = more binding, comparable within an allelic series)"
16,AGATGTAA,"9.27 upbm affinity estimate (log intensity, higher = more binding, comparable within an allelic series)"
17,AACTATTG,"8.91 upbm affinity estimate (log intensity, higher = more binding, comparable within an allelic series)"
18,ATTTCATC,"8.75 upbm affinity estimate (log intensity, higher = more binding, comparable within an allelic series)"
19,CATCTACG,"9.05 upbm affinity estimate (log intensity, higher = more binding, comparable within an allelic series)"
20,AAACTTAA,"8.97 upbm affinity estimate (log intensity, higher = more binding, comparable within an allelic series)"
21,TATCAAAA,"8.82 upbm affinity estimate (log intensity, higher = more binding, comparable within an allelic series)"
22,AATTGGGC,"9.35 upbm affinity estimate (log intensity, higher = more binding, comparable within an allelic series)"
23,ACAACTTA,"9.5 upbm affinity estimate (log intensity, higher = more binding, comparable within an allelic series)"
24,ATAGAAAT,"9.2 upbm affinity estimate (log intensity, higher = more binding, comparable within an allelic series)"
25,CATTTTAC,"8.85 upbm affinity estimate (log intensity, higher = more binding, comparable within an allelic series)"
26,AAAAATTG,"8.94 upbm affinity estimate (log intensity, higher = more binding, comparable within an allelic series)"

# Reference: article PMC11006913
